Measurements as given in PubChem BioAssay (NCI).
This is part of a sample that, as a whole, favours compounds with a hit. Of some 79,000 tested, about 15% had one in any assay. Calls of active or inactive are those of the source. No stated cut-off is given here; in the data, active means growth inhibition above about 70%; inactive means the rest.

Legend:
[1] = NCI Yeast Anticancer Drug Screen. Data for the rad50 strain (AID 155);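 further: 0% = growth of vehicle-only cultures of the same strain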; conditions: S. cerevisiae rad50 strain growth inhibition, hits give high values
Procedure, shortened: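 Genetically altered yeast (DNA repair pathway); compound treatment; growth inhibition vs vehicle ctrl.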

[2] = NCI Yeast Anticancer Drug Screen. Data for the mec2-1 strain (AID 157); conditions: S. cerevisiae mec2-1 strain, hits give high values
Procedure, shortened: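 Cells of the genetically defined mec2-1 yeast strain are incubated with test compound. Inhibition of growth is calculated against vehicle-treated controls.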

[3] = NCI Yeast Anticancer Drug Screen. Data for the sgs1 mgt1 strain (AID 161);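 further: 0% = growth of cultures given vehicle only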; conditions: S. cerevisiae sgs1 mgt1 strain, hits give high values
Procedure, shortened: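 Inhibition of yeast growth, normalised to vehicle-treated controls, is reported for a strain bearing genetic alterations in DNA damage repair.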

[4] = NCI Yeast Anticancer Drug Screen. Data for the cln2 rad14 strain (AID 165);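 further: 0% = growth equal to vehicle treated cultures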; conditions: S. cerevisiae cln2 rad14 strain, hits give high values
Procedure, shortened: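 The screen exposed genetically defined yeast (cln2 rad14) to test compounds and scored growth inhibition relative to vehicle-treated controls.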

[5] = NCI Yeast Anticancer Drug Screen. Data for the bub3 strain (AID 167); conditions: S. cerevisiae bub3 mutant strain, hits give high values
Procedure, shortened: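 Yeast carrying a defined mutation is treated with each compound, and growth is compared with that of vehicle-exposed cells to give inhibition.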

[6] = NCI Yeast Anticancer Drug Screen. Data for the mlh1 rad18 strain (AID 175); conditions: S. cerevisiae mlh1 rad18 strain growth inhibition, hits give high values
Procedure, shortened: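 Compound-treated yeast growth, normalised to vehicle controls. Strain bears defined DNA repair mutations.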

[7] = at 5.0 µM (retest, dose inferred, filed as 0.5)
[8] = at 50.0 µM (retest, dose inferred, filed as 5.0)

Measured: growth inhibition

Clc1ccc(CN2COc3c(cc(Cl)c4cccnc34)C2)cc1Cl
active: [1]; [8] 97% | [1]; at 50.0 µM 95.4% | [2]; [8] 97% | [2]; at 50.0 µM 97.5% | [3]; [8] 98% | [3]; at 50.0 µM 70.6% | [4]; [8] 97% | [5]; [8] 97% | [6]; [8] 96%
inactive: [1]; [7] 43% | [2]; [7] -12% | [3]; [7] 10% | [4]; [7] -11% | [4]; at 50.0 µM 44.4% | [5]; [7] 3% | [5]; at 50.0 µM -4.9% | [6]; [7] 13% | [6]; at 50.0 µM 47.9%

Oc1cc(-[n+]2ccccc2)c(O)c2ccccc12
inactive: [1]; [7] 15% | [1]; at 50.0 µM -11.2% | [2]; [7] 9% | [2]; [8] 68% | [2]; at 50.0 µM 3.45% | [3]; [7] 5% | [3]; at 50.0 µM -5.35% | [4]; [7] 9% | [4]; at 50.0 µM 37.8% | [5]; [7] 21% | [5]; at 50.0 µM 6.3% | [6]; [7] 28% | [6]; at 50.0 µM 20.8%
active: [1]; [8] 82% | [3]; [8] 80% | [4]; [8] 71% | [5]; [8] 91% | [6]; [8] 83%

CC(C)(C)c1ccc(O)c(CN(Cc2c(O)ccc3ccccc23)C2CCCCC2)c1
inactive: [1]; [7] 22% | [2]; [7] 17% | [3]; [7] 13% | [4]; [7] -12% | [5]; [7] -3% | [6]; [7] 10%
active: [1]; [8] 99% | [1]; at 50.0 µM 98% | [2]; [8] 98% | [2]; at 50.0 µM 98.2% | [3]; [8] 99% | [3]; at 50.0 µM 98% | [4]; [8] 97% | [4]; at 50.0 µM 97.7% | [5]; [8] 99% | [5]; at 50.0 µM 97.4% | [6]; [8] 99% | [6]; at 50.0 µM 98.1%

Cc1cccc2c1C(=O)N(CC[P+](c1ccccc1)(c1ccccc1)c1ccccc1)C2=O
inactive: [1]; at 50.0 µM 58.1% | [2]; [7] 58% | [3]; at 50.0 µM 61.9% | [4]; [7] 58% | [4]; at 50.0 µM 35.3% | [6]; [7] 64% | [6]; at 50.0 µM 67.9%
active: [1]; [7] 77% | [1]; [8] 85% | [2]; [8] 87% | [2]; at 50.0 µM 70.3% | [3]; [7] 70% | [3]; [8] 93% | [4]; [8] 91% | [5]; [7] 80% | [5]; [8] 95% | [5]; at 50.0 µM 70.5% | [6]; [8] 86%

CCOC(=O)C(=O)C1CCCCC1=O (stereo not given)
inactive: [1]; [7] 9% | [2]; [7] 6% | [3]; [7] 5% | [4]; [7] 21% | [5]; [7] 6% | [6]; [7] 11%
active: [1]; [8] 95% | [1]; at 50.0 µM 98.5% | [2]; [8] 98% | [2]; at 50.0 µM 98.8% | [3]; [8] 92% | [3]; at 50.0 µM 98.8% | [4]; [8] 98% | [4]; at 50.0 µM 98.8% | [5]; [8] 98% | [5]; at 50.0 µM 97% | [6]; [8] 98% | [6]; at 50.0 µM 98.8%

CCCCC(CCc1ccccc1[N+](=O)[O-])(C(C)=O)C(=O)OCC (stereo not given)
active: [5]; at 50.0 µM 80.5%
inactive: [1]; [7] 4% | [1]; [8] -15% | [1]; at 50.0 µM 61% | [2]; [7] 4% | [2]; [8] -3% | [2]; at 50.0 µM 15.7% | [3]; [7] -3% | [3]; [8] 14% | [3]; at 50.0 µM 33.6% | [4]; [7] 1% | [4]; [8] -11% | [4]; at 50.0 µM -12.2% | [5]; [7] 15% | [5]; [8] 38% | [6]; [7] 5% | [6]; [8] 3% | [6]; at 50.0 µM 58.8%

Nc1ccccc1/C=C/c1c[nH]c2ccccc12
inactive: [1]; [7] 11% | [2]; [7] 4% | [3]; [7] 5% | [3]; at 50.0 µM 53.2% | [4]; [7] -8% | [5]; [7] 28% | [6]; [7] 9%
active: [1]; [8] 97% | [1]; at 50.0 µM 91.6% | [2]; [8] 98% | [2]; at 50.0 µM 97.5% | [3]; [8] 98% | [4]; [8] 98% | [4]; at 50.0 µM 95.6% | [5]; [8] 97% | [5]; at 50.0 µM 97.7% | [6]; [8] 98% | [6]; at 50.0 µM 97.3%

CCOc1ccccc1N=Nc1ccc2oc(=O)c(C(=O)Nc3cccc(C)c3)cc2c1
inactive: [1]; [7] 3% | [1]; [8] 13% | [1]; at 50.0 µM 52.1% | [2]; [7] 3% | [2]; [8] -2% | [2]; at 50.0 µM 25.9% | [3]; [7] 8% | [3]; [8] -5% | [3]; at 50.0 µM 64.8% | [4]; [7] -4% | [4]; [8] 4% | [4]; at 50.0 µM -76% | [5]; [7] -4% | [5]; [8] -12% | [5]; at 50.0 µM 9.9% | [6]; [7] 3% | [6]; [8] 12%
active: [6]; at 50.0 µM 89%

CN1C/C(=C\c2ccccc2)C(=O)/C(=C/c2ccccc2)C1
active: [1]; [8] 99% | [2]; [8] 100% | [3]; [8] 99% | [4]; [8] 98% | [5]; [8] 99% | [6]; [8] 99%
inactive: [1]; [7] 13% | [1]; at 50.0 µM 54.5% | [2]; [7] 16% | [2]; at 50.0 µM 10.2% | [3]; [7] 19% | [3]; at 50.0 µM 19% | [4]; [7] 14% | [4]; at 50.0 µM 52.5% | [5]; [7] 10% | [5]; at 50.0 µM 14.6% | [6]; [7] 11% | [6]; at 50.0 µM 21.4%

COC1/C=C/OC2(C)Oc3c(C)c(O)c4c(c3C2=O)C(=O)c2cnc(nc2C4=O)/C(C)=C\C=C\C(C)C(O)C(C)C(O)C(C)C(OC(C)=O)C1C (stereo not given)
active: [1]; [8] 97% | [2]; [8] 99% | [3]; [8] 99% | [4]; [8] 97% | [5]; [8] 98% | [6]; [8] 98%
inactive: [1]; [7] 10% | [1]; at 50.0 µM 53.9% | [2]; [7] 17% | [2]; at 50.0 µM 55.2% | [3]; [7] 9% | [3]; at 50.0 µM 42.2% | [4]; [7] 36% | [4]; at 50.0 µM 56.1% | [5]; [7] 23% | [5]; at 50.0 µM 48.9% | [6]; [7] 20% | [6]; at 50.0 µM 50.9%
